Experimental data from PubChem BioAssay (EPA / NIEHS).
Calls of active or inactive are those of the source. Rule for the calls: active = hit-call score of the fitted dose curve at least 0.9, where 1 is the maximum; inactive = score below 0.9.

Test: ATG_Oct_MLP_CIS: Attagene CIS-FACTORIAL HepG2 Assay for human Octamer-Binding Transcription Factor (Oct) (AID 2282993)
Conditions: HepG2 Attagene cis-factorial Oct reporter, mRNA; actives raise or lower the signal
How it was run: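 HepG2 cells transiently transfected with cis-promoter-driven multiplexed reporter transcription units, dosed for 24 h. Reporter mRNA quantified by RT-PCR, fluorescent labelling, HpaI digestion and capillary electrophoresis; bidirectional fits versus DMSO baseline.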

Row | Compound | outcome | AC50
1 | CCCCSCCCC | inactive | 
2 | CCCCC1(COC(=O)CCC(=O)O)C(=O)N(c2ccccc2)N(c2ccccc2)C1=O | inactive | 
3 | Cc1occc(=O)c1OC(=O)C(C)C | inactive | 
4 | CC(C)(C)c1ccc(C(=O)O)cc1 | inactive | 
5 | CC1CC(O)CC(C)(C)C1 (configuration not stated) | inactive | 
6 | CCCOC(=O)c1c(Cl)c(Cl)c(Cl)c(Cl)c1C(=O)OCCC |  | 148 µM (active)
7 | CC(C)CCOC(=O)c1ccccc1 | inactive | 
8 | O=C(O)c1cccnc1C(=O)O | inactive | 
9 | CCC(C)c1cc([N+](=O)[O-])cc([N+](=O)[O-])c1OC(=O)OC(C)C (configuration not stated) | inactive | 
10 | Cc1cccc(Nc2ccccc2)c1 | inactive | 
11 | C=C[Si]1(C)O[Si](C)(C=C)O[Si](C)(C=C)O[Si](C)(C=C)O1 (configuration not stated) | inactive | 
12 | O=Cc1ccccc1S(=O)(=O)O | inactive | 
13 | Brc1ccc(Br)c(Br)c1 | inactive | 
14 | CCOc1ccc(NC(=O)CC(C)O)cc1 (configuration not stated) | inactive | 
15 | CS(=O)(=O)OCCCCOS(C)(=O)=O | inactive | 
16 | OC[C@H]1O[C@@H]2O[C@H]3[C@H](O)[C@@H](O)[C@@H](O[C@H]4[C@H](O)[C@@H](O)[C@@H](O[C@H]5[C@H](O)[C@@H](O)[C@@H](O[C@H]6[C@H](O)[C@@H](O)[C@@H](O[C@H]7[C@H](O)[C@@H](O)[C@@H](O[C@H]8[C@H](O)[C@@H](O)[C@@H](O[C@H]9[C@H](O)[C@@H](O)[C@@H](O[C@H]1[C@H](O)[C@H]2O)O[C@@H]9CO)O[C@@H]8CO)O[C@@H]7CO)O[C@@H]6CO)O[C@@H]5CO)O[C@@H]4CO)O[C@@H]3CO | inactive | 
17 | CC1(C)O[C@@H]2[C@@H](CO[C@@]3(COS(N)(=O)=O)OC(C)(C)O[C@@H]23)O1 | inactive | 
